An excerpt weighted towards active compounds, which were near 1.4% of everything screened.
Vif-APOBEC3F blk – blocks the Vif interaction with APOBEC3F. Potency, µM (doses to about 46.1 µM), for the others: at the top dose activity, negative = active. hit rate 0.2% among 390,000. AID 602313. HeLa A3F-eYFP + Vif (tagged APOBEC3F with the HIV-1 protein that degrades it), YFP fluorescence increase; note: potency is the fitted concentration of half-maximal effect; % of control where 0% means no effect; nearly all actives have a fitted effect of over 65% in size
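HeLa cells stably expressing A3F-eYFP plus Vif, plated and incubated overnight at 37 deg C, then exposed to compounds overnight at 37 deg C. Blocked degradation read as raised yellow fluorescence (Ex 488/Em 500-530).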
S-ASM inh – human S-ASM enzyme inhibition; P17405; placental ASM, HMU-PC fluorogenic substrate, 60 min; Potency, µM (titrated, usually from 57.5 µM), inactives show at the highest dose activity change, negative = inhibition, hits mostly inhibitors; hit rate 0.006% among 340,000; AID 504937; note: potency is the fitted concentration of half-maximal effect
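HMU-PC0 cleavage (9 uM final) by human placental ASM, 60 min at 37 °C following 10 min compound exposure at RT; stopped at pH 10, fluorescence Ex 386/Em 447 nm.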
Akt phos inh – Akt phosphorylation inhibition | Neuro2A IGF-stimulated pAkt S473 HTRF, 20 min; hits give low values | activity change, % for hits at 50 µM | hit rate 0.32% among 360,000; in the data active = activity change below about -80%; inconclusive = mostly about -51% to -80%; note: % is set by controls: 0 for no effect and ±100 for the full control effect
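Single-point screen (50 µM final compound) in Neuro2A cells stimulated 20 min with 6 nM IGF at 37 deg C. After lysis, Ser473-phosphorylated Akt read by HTRF (ex 330 nm, em 615/665 nm) as the 665/615 ratio.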
TSG101-PTAP inh – blocks PTAP/TSG101 interaction to inhibit HIV-1 budding; Q99816; Fluorescence polarization, FITC-PTAP peptide / Tsg101 binding; Potency, µM (doses to about 115 µM), for inactives: at the highest dose activity change, negative = inhibition, actives largely listed as inhibitors; 340,000 tested, under 10 active; AID 493005; active = well fitted inhibition curve with a large enough effect in the main read-out, with a control signal flat, not every such curve was filed as active; inconclusive = small, poorly fitted or top-dose-only effect, or effect the other way, or a change in a side signal; inactive = no such curve, though single readings can be large or run the other way; note: potency is the fitted concentration of half-maximal effect; % of control where 0% means no effect
Target sequence (Q99816 whole entry, looked up): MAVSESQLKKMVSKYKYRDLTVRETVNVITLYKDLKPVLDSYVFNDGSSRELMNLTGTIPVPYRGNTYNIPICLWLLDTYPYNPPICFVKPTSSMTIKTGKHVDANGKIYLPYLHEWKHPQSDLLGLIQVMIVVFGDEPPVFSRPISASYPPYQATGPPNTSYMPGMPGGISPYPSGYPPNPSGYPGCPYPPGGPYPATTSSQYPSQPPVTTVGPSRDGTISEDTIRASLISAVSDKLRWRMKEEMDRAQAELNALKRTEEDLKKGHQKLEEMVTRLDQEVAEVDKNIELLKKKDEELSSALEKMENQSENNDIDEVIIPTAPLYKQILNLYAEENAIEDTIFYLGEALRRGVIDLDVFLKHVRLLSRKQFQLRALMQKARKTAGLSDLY
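Compounds were pin-transferred onto Tsg101 binding domain (10 uM final) in HEPES pH 7.5 buffer, then FITC-PTAP peptide was added at 50 nM final. After 20 min at RT, polarization reported peptide displacement across a qHTS concentration series.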
12-LOX inh – inhibitors of human 12S-lipoxygenase ALOX12. hit rate 1.1% among 580,000. AID 1671190. purified 12hLO, xylenol orange hydroperoxide absorbance. P18054. Potency, µM (doses to about 108 µM), for inactives: at the top dose activity change, negative = inhibition, usual class: inhibitors; note: potency is the fitted concentration of half-maximal effect; % is set by controls: 0 for no effect and ±100 for the full control effect
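Purified human 12hLO (150 nM final) in 25 mM Hepes, 0.01% Triton X-100, pH 7.0 was preincubated 15 min at room temperature with compound. Then 40 uM arachidonic acid was added, 30 min. Hydroperoxide was read by Fe-XO absorbance ratio 573/405 nm.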
Vif-APOBEC3G blk – Vif-A3G binding inhibition; Q9HC16; HeLa A3G-eYFP + Vif (tagged APOBEC3G with the HIV-1 protein that degrades it), YFP fluorescence, overnight; Potency, µM (doses to about 46.1 µM), for inactives: at the highest dose activity, negative = active, actives largely listed as inhibitors; hit rate 0.076% among 410,000; AID 602310; note: potency is the fitted concentration of half-maximal effect; % is set by controls: 0 for no effect and ±100 for the full control effect; nearly all actives have a fitted effect of over 60% in size
Target sequence (Q9HC16 whole entry, looked up): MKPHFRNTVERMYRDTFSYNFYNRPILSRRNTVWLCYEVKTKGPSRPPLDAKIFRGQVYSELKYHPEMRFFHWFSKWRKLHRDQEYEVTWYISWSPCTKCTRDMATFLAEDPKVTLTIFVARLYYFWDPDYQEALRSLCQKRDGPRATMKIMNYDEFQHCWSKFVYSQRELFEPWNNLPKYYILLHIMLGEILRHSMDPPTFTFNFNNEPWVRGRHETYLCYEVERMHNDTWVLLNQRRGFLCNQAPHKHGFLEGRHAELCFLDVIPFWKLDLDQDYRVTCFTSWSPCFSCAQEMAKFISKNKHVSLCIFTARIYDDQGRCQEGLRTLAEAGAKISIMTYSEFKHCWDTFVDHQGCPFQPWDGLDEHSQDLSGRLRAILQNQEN
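Read-out is eYFP fluorescence (Ex 488/Em 500-530) from Vif-expressing HeLa A3G-eYFP cells; more signal means A3G escaped Vif-mediated degradation. Cells plated overnight, compound pinned in, incubated overnight at 37 deg C.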
The depositor's hits bear a star; i = inactive; ? = inconclusive; / = no result given; [ ] = remark or other dose. Unless noted, calls come from the whole dose curve; as a rule, active = well fitted curve in the direction sought with a large enough effect; inconclusive = small, poorly fitted or top-dose-only effect, or another doubt; inactive = no such curve, though single readings can be large; an effect the other way counts as inactive or inconclusive.

SMILES | Vif-APOBEC3F blk | S-ASM inh | Akt phos inh | TSG101-PTAP inh | 12-LOX inh | Vif-APOBEC3G blk
C[N+]1(CC(=O)OCCCC2CCCCC2)CCCC1 | 4.9% | 8.1% | i | -12.6% | 2.4% | 0.7%
O=C(CN1C(=O)NC(c2ccc(Cl)cc2)C2=C1COC2=O)Nc1ccc(F)c(Cl)c1 (stereo unspecified) | / | / | / | / | 7.94µM* | /
Cc1ccc(C(=O)N2CCC3(CC2)NC(=O)N(c2ccccc2)N3)cc1 | / | / | / | / | 1.26µM* | /
O=C(O)C(c1c[nH]c2cc(F)ccc12)N1CCc2ccccc2C1 (stereo unspecified) | / | / | / | / | 1.9% | /
Cc1cccc(OCC(=O)N2CCC(N3CCOCC3)CC2)c1 | -5.3% | 4.1% | i | 1.2% | 1.58µM* | 0.0%
CCOC(=O)c1c(-c2ccc(C)cc2)csc1NC(=O)/C(C#N)=C/c1ccc(O)c(OC)c1 | ? | -10.8% | i | 5.8% | -7.9% | 10µM*
COc1cc(/C=C(/C(=O)c2cccs2)c2nc3ccccc3[nH]2)ccc1O | -15.4% | -7.7% | i | -4.1% | 0.0% | 10µM*
CC1CCCCC1NC(=O)C1CC1C (stereo unspecified) | / | / | / | / | 19.0% | /
Fc1cccc(NC(=S)NNc2ccccc2)c1 | -8.2% | 2.0% | i | -10.1% | ? | 0.6%
O=[N+]([O-])c1cc(Br)cc(C=Nc2ccc3c(c2)OCO3)c1O | -1.5% | -2.5% | i | 0.8% | 35.5µM* | 0.3%
CCNc1c(NC(=O)Nc2ccc(CC)cc2)c(=O)oc2ccccc12 | / | / | / | / | 44.7µM* | /
COc1ccc(NC(=O)COc2ccc(/C=C/c3cc[n+](C)cc3)cc2OC)cc1 | 2.8% | 254.8% | i | -2.1% | ? | 1.0%
O=C(O)C1(c2ccc(Br)cc2)CCCCC1 | / | / | / | / | -6.0% | /
O=C(O)c1cccc2cccc(-c3c4ccc(=O)c(O)c-4oc4c(O)c(O)ccc34)c12 | 4.8% | -25.4% | i | -15.6% | 6.31µM* | -0.4%
Cc1c(S(=O)(=O)c2ccccc2)c(NC(=O)C(C)C)n(Cc2ccccc2)c1C | / | / | / | / | -5.9% | /
Cc1ccc(C2NC(=O)N(CC(=O)Nc3ccc(Br)cc3F)C3=C2C(=O)OC3)cc1 (stereo unspecified) | / | / | / | / | 8.91µM* | /
COC(=O)c1sc(N)c(C#N)c1C | / | / | / | / | 4.47µM* | /
COc1ccc(C(C)NC(=O)Cn2c(C)cc3nc4n(c(=O)c32)CCCC4)cc1 (stereo unspecified) | / | / | / | / | 50.1µM* | /
N#C/C(=C\c1ccc(-c2cccc(Cl)c2)o1)c1nc2ccccc2[nH]1 | / | / | / | / | 4.1% | /
Oc1cccc(Nc2nc(O)c(/C=C3\C=Nc4ccccc43)s2)c1 | 11.2µM* | -15.9% | i | 93.3% | -14.5% | 4.47µM*
NC(=O)c1c(NC(=S)Nc2ccc(F)cc2)sc2c1CCCC2 | -4.2% | -3.8% | i | -2.0% | ? | 1.1%
S=C(NCCCc1ccccc1)NC1CCCCC1 | -18.9% | 2.6% | i | -2.4% | 44.7µM* | 1.4%
CCC1(C)NC(=O)N(NC(=O)c2nn(-c3ccccc3)c(=O)c3ccccc23)C1=O (stereo unspecified) | / | / | / | / | -29.9% | /
CCCCN(C)C(=O)C1CCN(C(=O)/C=C/c2c(Cl)cccc2Cl)CC1 | / | / | / | / | -22.9% | /
CCC(=O)Nc1cc(NC(=O)CC)cc(-c2nc3ccccc3o2)c1 | / | / | / | / | -13.3% | /
SMILES | Vif-APOBEC3F blk | S-ASM inh | Akt phos inh | TSG101-PTAP inh | 12-LOX inh | Vif-APOBEC3G blk
COCCn1c(=S)[nH]c2cc(C(=O)N3CCN(c4cccc(Cl)c4)CC3)ccc2c1=O | 2.3% | -14.2% | i | -10.9% | -16.0% | -1.8%
CCOC(=O)c1c(N)sc(N)c1C(=O)OCC | -24.5% | -0.2% | i | -1.0% | 50.1µM* | 2.2%
c1ccc(-c2cn([C@H]3CO[C@H]4[C@@H]3OC[C@@H]4NCC3CCCCC3)nn2)nc1 | / | / | / | / | 10.2%[176 µM] | /
O=C(O)C/C(=C/c1cccc(Br)c1)c1nc2ccccc2s1 | / | / | / | / | 28.2µM* | /
CC(=O)Nc1ccc(Nc2c3c4c(cccc4n(C)c2=O)C(=O)c2ccccc2-3)cc1 | 8.91µM* | -20.0% | i | ? | 2.7% | -12.3%
CC(=O)Nc1ccc(NC(=O)c2nccnc2C(=O)O)cn1 | -8.5% | -1.3% | i | -4.2% | ? | -0.7%
COc1ccccc1/C=N/O | / | / | / | / | -28.5% | /
CCNc1ccc(Br)cc(C(=O)/C=C/c2ccc3c(c2)OCO3)c1=O | 12.6µM* | -13.2% | i | 5.7% | 3.16µM* | -28.7%
Cc1ccc(-c2noc(COc3ccccc3C(=O)N3CCN(C(C)C)CC3)n2)cc1 | / | / | / | / | 8.9% | /
Cc1ccsc1C(=O)N1CCCC(N2CCN(c3cccc(Cl)c3)CC2)C1 (stereo unspecified) | -9.1% | 5.5% | i | -1.8% | 6.0% | 2.4%
CCOc1ccc(C(CC(=O)Nc2ccc(C)cc2C)N2Cc3ccccc3C2=O)cc1OC (stereo unspecified) | / | / | / | / | 2.3% | /
CCNc1nc2c(c(=O)[nH]c(=O)n2C)n1CCOc1ccccc1 | / | / | / | / | 13.8% | /
C=CCn1c(=O)/c(=C/c2cc(OC)c(OC)c(OC)c2)s/c1=C(/C#N)c1nc2ccccc2n1C | 22.4µM* | -13.3% | i | ? | 0.0% | -7.7%
COC(=O)c1nn(-c2ccccc2)c(Sc2ccccc2)c1/C=N/O | -3.3% | -7.1% | -106.8%* | -1.3% | 185.5% | 0.6%
COc1cc(C2C=C(C34CC5CC(CC(C5)C3)C4)NC(=S)N2)cc(OC)c1OC (stereo unspecified) | 7.7% | -10.0% | -112.9%* | 1.0% | 40.2% | 0.3%
COc1cccc(CN2Cc3cc(NS(=O)(=O)c4ccccc4)ccc3OCC2=O)c1OC | / | / | / | / | 10µM* | /
CCOC(=O)C1=CNS(=O)(=O)NC1c1ccc2ccccc2c1 (stereo unspecified) | 0.7% | -6.4% | i | -4.6% | 31.6µM* | 1.3%
Cc1cc(C)cc(NS(=O)(=O)c2ccc3[nH]cc(C(=O)NC4CCCCC4)c(=O)c3c2)c1 | 1.9% | / | / | / | ? | -1.4%
CNC(=O)CCn1ncc2cc(OC3CCc4cccc(-c5ccc(O)c(F)c5)c43)ccc21 (stereo unspecified) | / | / | / | / | 50.1µM* | /
COc1cc(CN2CCN(Cc3ccco3)CC2)cc(OC)c1 | -24.5% | 6.8% | i | -5.8% | ? | 1.4%
C[N+](CCOCc1ccccc1)(CCOCc1ccccc1)CCOCc1ccccc1 | / | / | / | / | 17.8µM* | /
CC(=O)c1ccc(N2CCN(CC(O)COC(c3ccccc3)c3ccccc3C)CC2)cc1 (stereo unspecified) | -10.2% | -3.9% | i | -2.0% | 0.631µM* | 3.7%
O=C(c1ccco1)N(CCC(c1ccccc1)c1ccco1)Cc1ccco1 (stereo unspecified) | -3.3% | -22.9% | i | -14.0% | 17.8µM* | -16.7%

Screening data deposited in PubChem BioAssay by National Center for Advancing Translational Sciences (NCATS).
